This is a sample that favours compounds with a hit; in the whole collection about 1.5% have one here.
LMNA splice mod = LMNA splicing modulation | hit rate 0.01% among 200,000 | HeLa LMNA splicing GFP/RFP minigene ratio, 48 h | Potency, µM (top dose mostly 46.1 µM), without a hit: at the highest dose ratio change, negative = inhibition, usual class: inhibitors | AID 1487; active means well fitted inhibition curve with a large enough effect in the signal ratio, with a control signal flat, not every such curve was filed as active; inconclusive means small, poorly fitted or top-dose-only effect, or effect the other way, or a change in a side signal; the % refers to the signal ratio; further: on the % scale 0 is the no-effect control and ±100 the full control effect
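S3 HeLa cells stably expressing lamin A-EGFP splicing minigene plus DsRed2, 600 cells/well, 48 h compound exposure at 37C. Laser-scanning cytometry; analysed as GFP (500-530 nm)/RFP (575-640 nm) total intensity ratio; 0.5% DMSO vehicle.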
HTT cytoprotect = protects HTT-Q103 PC12 cells, measured by ATP. hit rate 0.14% among 230,000. AID 1471. PC12 HTT-Q103 induced, cytoprotection, ATP luminescence, 40 h. Potency, µM (series often up to 56.4 µM), for inactives: cytoprotection (ATP increase), hits mostly activators; further: % of control where 0% means no effect; nearly all actives have a fitted effect of over 45% in size
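Rat PC12, Q103 Htt exon1-GFP fusion, ecdysone promoter; tebufenozide inducer 100 nM final; compound titration; qHTS, 1500 cells/well; ATPlite luminescent read.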
Epigenetic derep = derepresses silenced GFP reporter in murine cells. murine LDR cells, GFP reporter derepression, 30 h. Potency, µM (highest dose often 53.9 µM), for inactives: at the top dose GFP activation, actives largely listed as activators. hit rate 0.2% among 280,000. AID 1865; further: % of control where 0% means no effect; nearly all actives have a fitted effect of over 60% in size
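Murine LDR cells bearing a silenced CMV-driven GFP reporter were exposed to compound for 30 h at 37 C. After PBS washes, GFP-positive cells (20-120 um objects) counted by laser-scanning microplate cytometry.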
HTT aggregate = inhibitors of mutant huntingtin aggregate formation in PC12 cells | hit rate 1.1% among 220,000 | Potency, µM (doses to about 46.1 µM), without a hit: at the highest dose activity change, negative = inhibition, usual class: inhibitors | PC12 HttQ103-GFP aggregates, Acumen cytometry, 40 h; further: on the % scale 0 is the no-effect control and ±100 the full control effect; nearly all actives have a fitted effect of over 60% in size
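Inducible Q103 Huntingtin exon 1–GFP PC12 line, 1500 cells/well in phenol red free DMEM with 5% equine and 5% calf serum. Tebufenozide 100 nM induced expression; compounds titrated; aggregates quantified by cytometry.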
NPSR antag = antagonists of human neuropeptide S receptor cAMP signaling. hit rate 1% among 220,000. Q6W5P4. Potency, µM (series often up to 38.3 µM), without a hit: at the highest dose activity change, negative = inhibition, actives largely listed as inhibitors. CHO-NPSR cells, cAMP TR-FRET, antagonist mode; further: on the % scale 0 is the no-effect control and ±100 the full control effect; nearly all actives have a fitted effect of over 50% in size
Target sequence (Q6W5P4 whole entry, looked up): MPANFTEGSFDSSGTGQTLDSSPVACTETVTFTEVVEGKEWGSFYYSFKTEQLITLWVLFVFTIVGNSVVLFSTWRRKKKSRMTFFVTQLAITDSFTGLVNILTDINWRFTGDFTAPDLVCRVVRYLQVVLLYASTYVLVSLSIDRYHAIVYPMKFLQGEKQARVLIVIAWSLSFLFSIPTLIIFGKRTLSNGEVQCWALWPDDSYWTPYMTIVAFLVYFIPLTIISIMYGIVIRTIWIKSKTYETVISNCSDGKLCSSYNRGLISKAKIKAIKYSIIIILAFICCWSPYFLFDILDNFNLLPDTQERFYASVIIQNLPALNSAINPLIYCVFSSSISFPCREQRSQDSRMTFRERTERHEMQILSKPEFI
Active calls of the source: *; ? = inconclusive; nt = not tested or not shown; ! = not confirmed by another sample; [ ] = remark or other dose. Unless noted, the call rests on the fitted dose curve; in most records, active means well fitted curve in the direction sought with a large enough effect; inconclusive means small, poorly fitted or top-dose-only effect, or another doubt; inactive means no such curve, though single readings can be large; an effect the other way counts as inactive or inconclusive. Potency means the concentration at half of the fitted maximal effect.

SMILES	LMNA splice mod	HTT cytoprotect	Epigenetic derep	HTT aggregate	NPSR antag
CN(C)c1ncc2ncc(=O)n(C3CC3)c2n1	-4%	-46%	nt	nt	nt
CC1(C)Cc2c(C#N)c(N3CCN(C(=O)c4ccco4)CC3)nc(-c3ccco3)c2CS1	0%	25%[10 µM]	-1%	24%	10µM*
COc1ccc(/C=C/C(=O)Nc2ccc3nc(N4CCC(C)CC4)cc(C)c3c2)cc1	nt	nt	22µM*	nt	nt
COc1ccccc1-c1cc(C(F)(F)F)nc(S(C)(=O)=O)n1	?	-149%	-5%	?	7.9µM*
C=CCc1cccc(/C=N/NC(=O)C(C)Nc2cccc(C)c2)c1O (configuration not stated)	-29%[46 µM]	-128%	-3%	11µM*	-45%
Cc1cc(-c2c(C)[nH]n(-c3ccc(Cl)cc3)c2=O)n[nH]1	?	-82%	-2%	11µM*	?
OCC1OC(c2ccccc2)C=CC1Oc1cc(Cl)cc(Cl)c1 (configuration not stated)	nt	-43%[10 µM]	0%[10.1 µM]	nt	nt
O=c1c(-c2cc(F)cc(F)c2)nc2cnc(N3CCOCC3)nc2n1CCc1ccccc1	?	-12%	nt	nt	nt
O=C(Nc1ccc(Cl)cc1)/C(=C/c1cccc(O)c1)c1nc2ccccc2s1	?	20%[0.074 µM]	-1%	2%[0.0738 µM]	10µM*
COc1ccc(-c2nc(CSCC(=O)N3CCN(c4cccc(C)c4C)CC3)c(C)o2)cc1OC	-14%[46 µM]	nt	0%	nt	nt
CCc1ccccc1NC(=O)C(C)n1nc(-c2ccc(C)c(C)c2)ccc1=O (configuration not stated)	?	nt	0%	nt	nt
CN=C(NC#N)NCCSC[C@H]1N=CN=C1C	?	6%[40.3 µM]	0%[16.9 µM]	nt	nt
Cc1cc(Sc2nc(N)ncc2[N+](=O)[O-])ncn1	?	-153%	?	?	-25%
N=c1ccn2c(n1)O[C@@H]1[C@@H](O)[C@H](CO)O[C@H]12	?	-35%[1.9 µM]	nt	nt	nt
O=C(CON1C(=O)c2ccccc2C1=O)c1ccccc1	nt	-12%[10 µM]	nt	nt	nt
C=CCn1c(=O)n(CCOC)c(=O)c2sc3ccccc3c21	0%	17%[10 µM]	-1%	22µM*	-12%[46.1 µM]
NNC(=O)[C@@H](O)[C@H](O)[C@H](O)CO	nt	8%[10 µM]	nt	nt	nt
Cc1ccc(S(=O)(=O)N2CCN(c3ccnc4cc(Cl)ccc34)CC2)cc1	nt	-99%	-3%	16µM*	?
Cc1cccc(Nc2nnc(-n3nc(C)cc3C)c3ccccc23)c1	nt	nt	2%	nt	nt
O=C1CC(/C=C/c2ccncc2)=Nc2ccccc2N1	nt	?	2%	-7%	-29%
O=C(O)CCC(=O)c1cccc2ccccc12	-9%	-10%	-1%	-11%	-10%[46.1 µM]
CC1=C(C(N)=O)C(c2ccc(C(C)C)cc2)n2nc(SCc3ccccc3F)nc2N1 (configuration not stated)	nt	nt	0%	nt	nt
Cc1cc(-c2ccccc2)nc(N/N=C/c2ccc([N+](=O)[O-])cc2)n1	3%	nt	1%	0.028µM*	-9%
O=C(O)C(NS(=O)(=O)c1cccc2cccnc12)c1ccccc1 (configuration not stated)	nt	-2%	nt	nt	nt
COc1ccc(CCNC(=O)c2cc3c(=O)n(C)c4cc(Cl)ccc4c3s2)cc1OC	nt	nt	-2%	nt	nt
SMILES	LMNA splice mod	HTT cytoprotect	Epigenetic derep	HTT aggregate	NPSR antag
Cc1ccc(S(=O)(=O)N2CCC(N3CCN(Cc4ccccc4)C(=O)C3=O)CC2)cc1C	nt	nt	1%	nt	nt
O=C1C(Cl)=C(Nc2ccccc2)C(=O)c2ccccc21	?	-39%[10 µM]	-2%	13µM*	?
CC(C)(C)C(=O)NC(=S)NNC(=O)c1sc2ccccc2c1Cl	?	-27%[10 µM]	-2%	10µM*	-52%
Cc1ccc(-c2cc(C(=O)NCCCN3CCOCC3)no2)cc1	6%	-32%	-1%	3.2µM*	1%[46.1 µM]
CCCCCc1cc(=O)oc2c(C(CCN3CCCC(C)C3)c3cc(OC)c(OC)c(OC)c3)c(OC)cc(OC)c12 (configuration not stated)	nt	-28%[10 µM]	1%	-9%[9.22 µM]	6.3µM*
COc1ccc(C(=O)C[n+]2cc(-c3ccc(OC)cc3)n3c2CCCC3)cc1	?	3%[10 µM]	0%	10µM*	4%
COc1cccc(CC(=O)n2nc(N)c3cc4ccc(OC)cc4nc32)c1	14%	?	3%	-10%	-8%[46.1 µM]
COc1ccc(C(=O)c2sc3nc(-c4ccc(C)cc4)cc(C(F)(F)F)c3c2N)cc1	nt	nt	1µM*	nt	nt
Cc1nn(Cc2c(F)c(F)c(F)c(F)c2F)c(C)c1NC(=O)c1cccc(COc2ccc(Cl)cc2)c1	-4%	2%	2%	-1%	-29%[46.1 µM]
[O-][n+]1onc2c1CCc1c-2nn(-c2ccccc2Cl)[n+]1[O-]	22%	-62%	0%	11µM*	?
CC1(C)CC(N2CCCC2)=CC(=[N+]2CCCCC2)C1	nt	nt	-3%	8.9µM*	17%
COc1ccc(C(=O)c2ccccc2)c(O)c1	?	-34%[10 µM]	2%	11µM*!	-23%[46.1 µM]
COc1ccc(N2C(=O)C(Cl)=C(Oc3cccc(OC)c3)C2=O)cc1	?	?	2%	?	10µM*
O=C(NNC(=S)Nc1cccc(Cl)c1)c1ccccc1OC(F)F	?	nt	-1%	11µM*	-4%
CC(C(=O)N1c2ccccc2Sc2ccccc21)n1nnc(-c2cccs2)n1 (configuration not stated)	3%	-5%[10 µM]	2%	4µM*	?
Cn1c(SCCC#N)nnc1-c1ccc(F)cc1	13%[46 µM]	-17%	0%	22%	6%
CCc1ccc(NC(=O)CSc2nc3ccccc3c(=O)n2CCNC(C)=O)cc1	11%[46 µM]	nt	-1%	nt	nt
COc1ccc2cc3c(N)nn(C(=O)c4ccc(OC)c(OC)c4)c3nc2c1	nt	nt	-1%	nt	nt
O=C(COc1ccc(S(=O)(=O)NC2CCCCC2)cc1)N1CCN(c2cccc(Cl)c2)CC1	?	-22%	0%	16µM*	-16%[46.1 µM]
COc1ccccc1NC(=O)c1ccccc1NS(=O)(=O)c1cccs1	-12%[46 µM]	19%[10 µM]	0%	-29%	-11%
CC(NC(=O)Cn1ncc(Cl)c(Cl)c1=O)C12CC3CC(CC(C3)C1)C2 (configuration not stated)	-22%	-4%[10 µM]	?	?	10µM*
O=C(CN1CCCCCC1)NCC1CCCO1 (configuration not stated)	20%[46 µM]	2.2µM*	1%	17%[9.22 µM]	-14%
Cc1cc(=O)[nH]c2nnc(SCc3ccc(Cl)cc3Cl)n12	25%[46 µM]	nt	0%	nt	nt
O=C(CCCC(=O)NCC1CCCO1)NCC1CCCO1 (configuration not stated)	9%	-11%	0%	-10%	3%[46.1 µM]
CCOc1ccc(S(=O)(=O)N(C(=O)c2ccco2)c2cc3sc(=O)oc3c3ccccc23)cc1	-1%	0.89µM*	2%	0%	-27%
c1ccc2n[nH]nc2c1	nt	-8%	nt	nt	nt
C=CCOc1cccc(C2C(C(=O)c3ccc(C)o3)=C(O)C(=O)N2c2nccs2)c1 (configuration not stated)	?	nt	-1%	0%	5µM*
